This passage reports Potency results from PubChem BioAssay (Tox21).

Assay [1] in a line: A CellTox Green Cytotoxicity Assay to monitor cytotoxicity in HEK293 cells - 32 hour (AID 1224881). Note: nearly all actives have a fitted effect of over 40% in size. Note: potency is the fitted concentration of half-maximal effect. Summed up: (§1)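 Nonlytic real-time cytotoxicity: HEK293 + CellTox Green reagent plated, 5 h preincubation, pintool compound addition (23 nL in DMSO), 37 C for 40 h, fluorescence measured at successive time points.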
Assay [2] can be described thus: A CellTox Green Cytotoxicity Assay to monitor cytotoxicity in HepG2 cells - 0 hour (AID 1224882). Note: nearly all actives have a fitted effect of over 35% in size. Summed up:
(§2)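 Read-out is fluorescence of a cyanine dye excluded from live cells that stains DNA of dead HepG2 cells, with signal proportional to cytotoxicity. Plates were read at 0, 8, 16, 24, 32 and 40 h after compound addition.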

Assay [3] can be described thus: A CellTox Green Cytotoxicity Assay to monitor cytotoxicity in HepG2 cells - 32 hour (AID 1224883). Note: nearly all actives have a fitted effect of over 50% in size. Note: potency is the fitted concentration of half-maximal effect. Put shortly: as §2
Assay [4] is described as follows: qHTS RealTime-Glo MT Cell Viability Assay in HepG2 cells - 16 hour (AID 1224885). Note: nearly all actives have a fitted effect of over 50% in size. Note: potency is the fitted concentration of half-maximal effect. Put shortly: (§3)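 Cells + NanoLuc/prosubstrate dispensed (600 cells/well) → 5 h at 37 C/5% CO2 → compounds in DMSO transferred → 40 h incubation at 37 C, luminescence read at 0, 8, 16, 24, 32, 40 h.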
Assay [5] is described as follows: qHTS RealTime-Glo MT Cell Viability Assay in HEK293 cells - 24 hour (AID 1224886). Note: nearly all actives have a fitted effect of over 50% in size. Note: potency is the fitted concentration of half-maximal effect. Put shortly: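 Tox21 10K qHTS, HEK293, 600 cells/well, RealTime-Glo reagent co-dispensed with cells; 5 h preincubation, compound by pintool, 37 C, luminescence at 0–40 h.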
Background: qHTS replaces the single test concentration by a dilution series.

Assay [6] in a line: qHTS RealTime-Glo MT Cell Viability Assay in HEK293 cells - 8 hour (AID 1224887). Note: top concentration of the series differs between compounds; nearly all actives have a fitted effect of over 50% in size. Summed up:
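Cells were seeded together with NanoLuc luciferase and a prosubstrate that viable cells reduce to a luciferase substrate. After a 5 h incubation at 37 C/5% CO2, compounds were added and luminescence was measured repeatedly during 40 h of treatment.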

A short description of assay [7]: A CellTox Green Cytotoxicity Assay to monitor cytotoxicity in HEK293 cells - 16 hour (AID 1224888). Note: nearly all actives have a fitted effect of over 35% in size. Note: potency is the fitted concentration of half-maximal effect. Put shortly: as §1
Assay [8] can be described thus: qHTS RealTime-Glo MT Cell Viability Assay in HepG2 cells - 0 hour (AID 1224889). Note: nearly all actives have a fitted effect of over 50% in size. Note: potency is the fitted concentration of half-maximal effect. Put shortly:
as §3

Assay [9] is described as follows: A CellTox Green Cytotoxicity Assay to monitor cytotoxicity in HepG2 cells - 8 hour (AID 1224890). Note: nearly all actives have a fitted effect of over 45% in size. Summed up:
as §2

Assay [10] in a line: qHTS assay to identify small molecule antagonists of the estrogen receptor alpha (ER-alpha) signaling pathway using the BG1 cell line in the presence of 0.1 nM 17-beta-estradiol - cell viability counter screen (AID 1259241). Note: nearly all actives have a fitted effect of over 40% in size. Summed up: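 Cytotoxicity counter-screen: live-cell protease activity measured by fluorescence (30 min reagent step) in the same wells. Cells were VM7Luc4E2 with endogenous ER-alpha and ERE-driven luciferase, treated 22 hr at 37C alongside 0.1 nM 17beta-estradiol final.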

Assay [11] in a line: qHTS assay to identify small molecule antagonists of the androgen receptor (AR) signaling pathway using the MDA cell line in the presence of 0.5 nM R1881 - cell viability counter screen (AID 1259242). Note: nearly all actives have a fitted effect of over 45% in size. Note: potency is the fitted concentration of half-maximal effect. Put shortly: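 Counter screen for cytotoxicity run in the same wells as the AR antagonist reporter screen: MDA-kb2 cells were treated 16 hr with test compounds and 0.5 nM R1881, then live-cell protease activity was measured by fluorescence.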

Assay [12] in a line: qHTS assay to identify small molecule phospholipidosis (PLD) inducers (AID 1259344; active = well fitted curve in the direction sought with a large enough effect; an effect the other way counts as inactive or inconclusive). Put shortly: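 HepG2 cells on collagen I, attached 4 h at 37 C, were co-treated with compound and LipidTOX Red dye for 24 h at 37 C, then fixed with paraformaldehyde plus Hoechst 33342 and imaged by high-content microscopy for phospholipid accumulation.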
Assay [13] is described as follows: qHTS assay to identify small molecule HDAC inhibitors (AID 1259364). Note: top concentration of the series differs between compounds; nearly all actives have a fitted effect of over 45% in size. Put shortly:
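Luminescence from a cell-permeant luminogenic class I/II HDAC substrate reports endogenous deacetylase activity in intact HCT-116 cells treated with compounds for 2 h.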

Assay [14] in a line: qHTS assay to identify small molecule HDAC inhibitors - cell viability counter screen (AID 1259365). Put shortly:
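CellTiter-Glo luminescence (30 min, room temperature) reported viability after a 2 h compound exposure at 37 C. Cells: wild-type HCT-116, 1,500 per well, seeded the night before.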

Assay [15] in a line: qHTS assay to identify small molecule agonists of the sonic hedgehog signaling (Shh) pathway - cell viability counter screen (AID 1259366). Note: nearly all actives have a fitted effect of over 50% in size. Note: potency is the fitted concentration of half-maximal effect. Summed up:
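Cytotoxicity counter screen: CellTiter-Fluor reagent added after 23 h compound exposure, then 1 h at 37C and fluorescence read. Cells were 3T3 Gli1-Luc, seeded 2,000 per well and dosed 4 h post-plating.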

Assay [16] is described as follows: qHTS assay to identify small molecule antagonists of the sonic hedgehog signaling (Shh) pathway - cell viability counter screen (AID 1259367). Note: nearly all actives have a fitted effect of over 55% in size. Summed up: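 NIH/3T3-derived Gli1-Luc reporter cells (2,000 per well) rested 4 hr at 37 C, then received DMSO compounds plus conditioned medium. After 23 hr of treatment, CellTiter-Fluor was added for 1 hr at 37C and fluorescence read.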

Assay [17] can be described thus: qHTS assay to identify small molecule agonists of the sonic hedgehog signaling (Shh) pathway (AID 1259368; calls by dose curve;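 note: NIH/3T3-derived 3T3Gli1-Luc cells carrying a stable Gli1-driven firefly luciferase reporter; series mostly up to about 92 µM; nearly all actives have a fitted effect of over 15% in size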). Put shortly: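 3T3Gli1-Luc (NIH/3T3 clone, stable Gli1-Luc); 4 hr pre-incubation, then cpd in DMSO 24 hr, 37 C/5% CO2; luciferase reagent 30 min RT; luminescence.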
Assay [18] in a line: A CellTox Green Cytotoxicity Assay to monitor cytotoxicity in HEK293 cells - 8 hour (AID 1224884). Note: nearly all actives have a fitted effect of over 35% in size. Summed up: as §1
For assay [19], the target named is Androgen receptor (Homo sapiens) (UniProt P10275). Description: qHTS assay to identify small molecule antagonists of the androgen receptor (AR) signaling pathway using the MDA cell line in the presence of 0.5 nM R1881 (AID 1259243). Note: nearly all actives have a fitted effect of over 50% in size. Put shortly: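 Luciferase luminescence is the read-out: compounds are tested for suppressing 0.5 nM R1881-driven MMTV reporter activity in MDA-kb2 cells after 16 hr at 37C.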

For assay [20], the target named is Estrogen receptor (Homo sapiens) (UniProt P03372). The assay is described as follows: qHTS assay to identify small molecule antagonists of the estrogen receptor alpha (ER-alpha) signaling pathway using the BG1 cell line in the presence of 0.1 nM 17-beta-estradiol (AID 1259244). Note: nearly all actives have a fitted effect of over 50% in size. Put shortly:
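Cells: VM7Luc4E2, endogenous ER-alpha, 4x ERE-luc stable. Pre-culture 5 d, phenol red-free, charcoal-stripped FBS. Plated 24 h, compound + E2 0.1 nM final, 22 h 37C/5% CO2. Readout ONE-Glo luminescence.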

Structures are written as SMILES. Inconclusive results are not listed. Active and inactive are the calls of the source. Unless noted, calls come from the whole dose curve; as a rule, active = well fitted curve in the direction sought with a large enough effect in the repeat runs; inconclusive = weak or mixed curves; inactive = no such curve, though single readings can be large; an effect the other way counts as inactive or inconclusive.

Estrogen receptor (Homo sapiens), sequence (P03372 whole entry, looked up): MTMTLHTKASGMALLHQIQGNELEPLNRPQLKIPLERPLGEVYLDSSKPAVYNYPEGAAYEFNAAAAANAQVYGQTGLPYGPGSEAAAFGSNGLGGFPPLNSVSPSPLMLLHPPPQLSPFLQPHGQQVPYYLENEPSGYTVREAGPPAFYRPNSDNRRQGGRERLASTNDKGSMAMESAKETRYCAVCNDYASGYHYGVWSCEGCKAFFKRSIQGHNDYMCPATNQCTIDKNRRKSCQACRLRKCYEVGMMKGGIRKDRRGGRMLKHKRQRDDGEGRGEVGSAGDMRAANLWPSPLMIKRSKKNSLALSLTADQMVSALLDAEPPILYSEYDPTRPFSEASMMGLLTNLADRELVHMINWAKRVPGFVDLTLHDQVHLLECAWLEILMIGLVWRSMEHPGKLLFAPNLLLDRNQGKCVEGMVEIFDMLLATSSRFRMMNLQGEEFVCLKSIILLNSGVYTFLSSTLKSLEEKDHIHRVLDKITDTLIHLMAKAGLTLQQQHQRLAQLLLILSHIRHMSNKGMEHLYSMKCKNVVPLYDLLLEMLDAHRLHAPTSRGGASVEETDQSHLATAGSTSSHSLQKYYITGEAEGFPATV
Androgen receptor (Homo sapiens), sequence (P10275 whole entry, looked up): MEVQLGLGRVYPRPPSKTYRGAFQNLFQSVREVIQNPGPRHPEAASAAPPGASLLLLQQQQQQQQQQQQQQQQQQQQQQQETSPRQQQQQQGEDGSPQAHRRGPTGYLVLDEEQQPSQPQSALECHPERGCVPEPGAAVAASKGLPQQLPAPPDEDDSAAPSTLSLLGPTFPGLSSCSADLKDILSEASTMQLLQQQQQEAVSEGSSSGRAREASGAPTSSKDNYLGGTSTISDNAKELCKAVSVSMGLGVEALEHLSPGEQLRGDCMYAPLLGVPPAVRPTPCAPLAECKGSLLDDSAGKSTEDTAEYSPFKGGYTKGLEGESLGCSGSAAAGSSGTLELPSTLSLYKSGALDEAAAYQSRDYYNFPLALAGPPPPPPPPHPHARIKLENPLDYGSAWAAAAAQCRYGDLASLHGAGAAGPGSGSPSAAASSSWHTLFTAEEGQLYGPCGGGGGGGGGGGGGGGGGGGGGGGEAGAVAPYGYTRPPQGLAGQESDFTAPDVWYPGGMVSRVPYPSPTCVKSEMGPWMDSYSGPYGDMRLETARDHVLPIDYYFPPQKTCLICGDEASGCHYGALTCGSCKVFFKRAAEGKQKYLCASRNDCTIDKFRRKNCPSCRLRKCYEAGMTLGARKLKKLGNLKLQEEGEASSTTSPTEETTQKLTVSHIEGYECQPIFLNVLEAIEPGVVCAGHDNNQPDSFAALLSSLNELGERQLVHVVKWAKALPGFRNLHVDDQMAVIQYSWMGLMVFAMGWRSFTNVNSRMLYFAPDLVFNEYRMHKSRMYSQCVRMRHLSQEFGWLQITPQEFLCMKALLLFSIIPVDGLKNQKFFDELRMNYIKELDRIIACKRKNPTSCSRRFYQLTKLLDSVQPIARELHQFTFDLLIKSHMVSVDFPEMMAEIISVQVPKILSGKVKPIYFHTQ

Consider `NNC(=O)CP(=O)(c1ccccc1)c1ccccc1`, for which the Potency entry in assay [1], in assay [2], in [3], in assay [4], in assay [5] and in [6] was “inactive” each time. The Potency entry in [7], in assay [8], in assay [9], in assay [10], in assay [11] and in [12] was “inactive” throughout. Further, the Potency result in assay [13], in [14], in [15], in assay [16] and in assay [17] was “inactive” in each case.

As to `CC/C=C1/OC(=O)c2ccccc21`, the Potency entry in [1], in assay [2], in [18], in assay [4], in assay [5] and in [6] was “inactive” in each case. Besides, the Potency result in assay [7], in [8], in [9], in assay [10], in assay [11] and in assay [19] was “inactive” in each case. The Potency result in assay [13], in assay [14] and in assay [17] was “inactive” in each case.

`CCCCCCCCCCCCCCN(CCO)CCO`: the Potency in [1] is 38.9 µM (active); in assay [3], 19.5 µM (active); in assay [4], 43.6 µM (active); in assay [5], 21.9 µM (active); in [7], 54.9 µM (active); in [11], 48.6 µM (active). Further, the Potency in [15] was 61.1 µM (active). Further, the Potency entry in assay [2], in assay [8], in assay [10], in assay [13], in [14] and in assay [16] was “inactive” each time. In addition, in assay [17], the Potency entry is “inactive”.

On to `Cc1ccccc1N=C(N)Nc1ccccc1C`, for which the Potency result in assay [1], in [2], in [3], in [4], in assay [5] and in assay [6] was “inactive” each time. Besides, the Potency result in assay [7], in assay [8], in assay [9], in assay [10], in assay [11] and in assay [20] was “inactive” in each case. Besides, the Potency entry in [13], in [14], in [15] and in assay [17] was “inactive” throughout.

For the molecule `CC(=O)OCC[N+](C)(C)C`, the Potency entry in assay [1], in assay [2], in assay [3], in assay [4], in assay [5] and in assay [6] was “inactive” in each case. For the same molecule, the Potency entry in [7], in assay [8], in assay [9], in assay [10], in assay [11] and in assay [12] was “inactive” throughout. For the same molecule, the Potency entry in [13], in assay [14], in [15], in assay [16] and in assay [17] was “inactive” in each case.

On to `CC(C)Nc1cccnc1N1CCN(C(=O)c2cc3cc(NS(C)(=O)=O)ccc3[nH]2)CC1`, for which the Potency result in [1], in [2], in assay [3], in assay [4], in assay [5] and in assay [6] was “inactive” in each case. For the same molecule, the Potency entry in assay [7], in [9], in assay [10], in assay [11], in assay [20] and in assay [12] was “inactive” throughout. Besides, the Potency entry in [13], in assay [14], in assay [15], in assay [16] and in assay [17] was “inactive” throughout. In addition, the Potency in [8] was 3.38 µM (active).

As for `O=C=Nc1ccc(Cl)c(Cl)c1`, the Potency entry in assay [1], in assay [2], in assay [18], in [4], in [5] and in [6] was “inactive” in each case. The Potency entry in assay [7], in assay [8], in assay [9], in [10], in assay [11] and in assay [20] was “inactive” each time. For the same molecule, the Potency result in [13], in assay [14], in assay [15], in assay [16] and in assay [17] was “inactive” each time.
